Records with an inconclusive call do not appear. Unmarked numbers belong to inactive results. The source made the active and inactive calls. Calls follow the shape of the dose curve; as a rule, active = well fitted cell-killing curve with a large enough effect; inconclusive = small, poorly fitted or top-dose-only effect, or effect the other way; inactive = no such curve, though single readings can be large or run the other way.
test: Quantitative High-Throughput drug screen in 47 multiple myeloma cell lines against the NCATS MIPE library collection: PCM6_Riken cell viability assay (AID 1919870); settings: CellTiter-Glo ATP, 48 h; series mostly up to 45.8 µM; viability (% of control): at the top concentration; also: nearly all actives have a fitted effect of over 30% in size
Excerpt: PI: Beverly A. Mock Ph.D.
Laboratory of Cancer Biology and Genetics,
Center for Cancer Research, National Cancer Institute,
National Institute of Health, Bethesda, Maryland
Drug resistance and disease progression are common in multiple myeloma (MM) patients, underscoring the need for new therapeutic combinations. […] We hypothesized that effective combinations would reduce MYC expression and enhance p16 activity. […] These preclinical data identify potentially useful drug combinations for evaluation in drug-resistant MM and reveal potential mechanisms of combined drug sensitivity.
Described herein is the primary MIPE qHTS used to cherrypick compounds. Validated compounds were then further tested for potential synergistic activiy.
[1] Peat TJ, Gaikwad SM, Dubois W, Gyabaah-Kessie N, Zhang S, Gorjifard S, Phyo Z, Andres M, Hughitt VK, Simpson RM, Miller MA, Girvin AT, Taylor A, Williams D, D'Antonio N, Zhang Y, Rajagopalan A, Flietner E, Wilson K, Zhang X, Shinn P, Klumpp-Thomas C, McKnight C, Itkin Z, Chen L, Kazandijian D, Zhang J, Michalowski AM, Simmons JK, Keats J, Thomas CJ, Mock BA. Drug combinations identified by high-throughput screening promote cell cycle transition and upregulate Smad pathways in myeloma. Cancer Lett. 2023 Aug 1;568:216284. doi: 10.1016/j.canlet.2023.216284. Epub 2023 Jun 24. PMID: 37356470; PMCID: PMC10408729.
SEQUENCE No. (e.g., 1, 2, 3, etc.); […] (e.g., Cells, Incubation, Reagent, etc.); VALUE and DESCRIPTION.
1; Cells; 5 uL; white, solid bottom 1536-well Greiner assay plate.
2; Compounds; 23 nL; Kalypsis pin tool (Wako USA) equipped with a 1536-well pin head to transfer to the assay plates.
3; Incubation; 48 hours; 37C incubation.
4; Reagent;5uL; CellTiter Glo (Promega).
5; Detector; 425V; Luminescence; Viewlux PerkinElmer.
NOTES (numbers refer to Sequence numbers above)
1. The cell-based screening methods employed in this study were like those previously published. Briefly, the corresponding myeloma cell lines were screened in 1,536-well plates with 500 cells, 5-uL per well for inhibition of cell viability (assessed by measuring ATP levels with CellTiterGlo).
2. NCATS MIPE 4.0 library of approved and investigational drugs were added using the Kalypsis pin tool. Wells treated with DMSO only for 100% viability and media only for 0% viability were used as controls.
3. The assay plates were covered and incubated for 48 hours in a 37C, 5% CO2 incubator with controlled humidity.
4. After 48 hours, CellTilter-GloTM luminescent substrate mix (Promega) reagent was added to the assay plate and plates we incubated for 5 min at room temperature.
5. Signal was measured as median relative luminescence units on a ViewLux (PerkinElmer) multiplate reader.
[1] Heske CM, Davis MI, Baumgart JT, Wilson K, Gormally MV, Chen L, Zhang X, Ceribelli M, Duveau DY, Guha R, Ferrer M, Arnaldez FI, Ji J, Tran HL, Zhang Y, Mendoza A, Helman LJ, Thomas CJ. Matrix Screen Identifies Synergistic Combination of PARP Inhibitors and Nicotinamide Phosphoribosyltransferase (NAMPT) Inhibitors in Ewing Sarcoma. Clin Cancer Res. 2017 Dec 1;23(23):7301-7311. doi: 10.1158/1078-0432.CCR-17-1121. Epub 2017 Sep 12. PMID: 28899971; PMCID: PMC6636827.
Potency is read from the fitted curve at half-maximal effect.

| SMILES | viability (% of control) | Potency |
| --- | --- | --- |
| CCN(CC)C(=O)c1ccc(C2=CC3(CCNCC3)Oc3cccc(O)c32)cc1 | 133% | – |
| CCC(=O)OC1CCC2C3CCC4=CC(=O)CC[C@@]4(C)C3CC[C@]12C (stereo not given in full) | 89.7% | – |
| NC1CC1c1ccccc1 (stereo not given) | 101% | – |
| c1ccc(CCCN2CCN(CCOC(c3ccccc3)c3ccccc3)CC2)cc1 | – | 26.4 µM (active) |
| O=c1cccc2n1CC1CNC[C@H]2C1 | – | 20.9 µM (active) |
| Cc1[nH]nc2ccc(-c3cncc(OC[C@@H](N)Cc4c[nH]c5ccccc45)c3)cc12 | – | 0.264 µM (active) |
| CC(C)N[C@@H]1CCn2c(=O)[nH]c3cccc(c32)[C@@H]1O | – | 5.26 µM (active) |
| CC=C(C)C(=O)N[C@@H](c1ccccc1)[C@@H](O)C(=O)O[C@H]1C[C@@]2(O)[C@@H](OC(=O)c3ccccc3)[C@@H]3[C@]4(OC(C)=O)CO[C@@H]4C[C@H](O)[C@@]3(C)C(=O)[C@H](OC(C)=O)C(=C1C)C2(C)C | 74.2% | – |
| C=C[C@@H]1CN2CCC1C[C@H]2[C@H](O)c1ccnc2ccccc12 (stereo not given in full) | – | 14.8 µM (active) |
| O=S(=O)(F)Cc1ccccc1 | – | 2.64 µM (active) |
| C[C@]12Cc3cn[nH]c3C[C@@H]1CC[C@@H]1[C@H]2CC[C@@]2(C)[C@H]1CC[C@]2(C)O | 119% | – |
| CC[C@@H](C(N)=O)N1CCCC1=O | 117% | – |
| CC1=C(O)C(=O)C=C2C1=CC=C1[C@@]2(C)CC[C@@]2(C)[C@@H]3C[C@](C)(C(=O)O)CC[C@]3(C)CC[C@]12C | – | 0.743 µM (active) |
| C[C@]12CC[C@H]3[C@@H](CCC4=CC(=O)CC[C@@]43C)[C@H]1CC[C@H]2OC(=O)CCC1CCCC1 | 102% | – |
| CO[C@H]1CCC(O[C@H]2C[C@H]([C@]3(C)CC[C@]4(C[C@H](O)[C@@H](C)[C@@H]([C@@H](C)C=C(C)C(=O)[C@H](C)C[C@H](C)C(=O)O)O4)O3)O[C@]3(O[C@@H]([C@H]4O[C@@](O)(CO)[C@H](C)C[C@H]4C)C[C@H]3C)[C@H]2C)O[C@H]1C (stereo not given in full) | – | 0.935 µM (active) |
| C[C@@H]1O[C@@H](O[C@@H]2C=C3CC[C@@H]4[C@@H](CC[C@]5(C)[C@H](c6ccc(=O)oc6)CC[C@@]45O)[C@@]3(C)CC2)[C@H](O)[C@H](O)[C@H]1O | – | 0.0093 µM (active) |
| C[C@@H]1[C@H](O)[C@@H](C)C=CC=CCCC=CC=CC=CC=C[C@H](O[C@H]2O[C@@H](C)[C@H](O)[C@@H](N)[C@@H]2O)CC2O[C@](O)(C[C@@H](O)[C@H](O)CC[C@@H](O)C[C@@H](O)C[C@@H](O)CC(=O)O[C@H]1C)C[C@H](O)[C@H]2C(=O)O | 129% | – |
| c1cc2c(cc1[C@H]1OC[C@H]3[C@H]1CO[C@H]3c1ccc3c(c1)OCO3)OCO2 | 101% | – |
| CC(=Cc1csc(C)n1)[C@@H]1C[C@H]2O[C@]2(C)CCC[C@H](C)[C@@H](O)[C@@H](C)C(=O)C(C)(C)[C@@H](O)CC(=O)O1 | 82.6% | – |
| CCCC[N+]1(C)[C@H]2CC(OC(=O)[C@H](CO)c3ccccc3)C[C@H]1[C@H]1O[C@H]12 (stereo not given in full) | 103% | – |

| SMILES | viability (% of control) | Potency |
| --- | --- | --- |
| CCOC(=O)c1cncn1[C@H](C)c1ccccc1 | 101% | – |
| COc1cc2cc(c1Cl)N(C)C(=O)C[C@H](OC(=O)C(C)C)[C@]1(C)O[C@H]1[C@H](C)[C@@H]1C[C@@](O)(NC(=O)O1)[C@H](OC)C=CC=C(C)C2 | 36% | – |
| CC(=O)OCC1=C(C(=O)O)N2C(=O)[C@@H](N)[C@@H]2SC1 | 134% | – |
| Oc1ccc2c3c1O[C@H]1c4[nH]c5c(c4C[C@@]4(O)[C@@H](C2)N(CC2CC2)CC[C@]314)C[C@@]1(O)[C@H]2Cc3ccc(O)c4c3[C@@]1(CCN2CC1CC1)[C@H]5O4 | 79.8% | – |
| CC(C)[C@H]1C(=O)N[C@H](CO)Cc2c[nH]c3cccc(c23)N1C | – | 0.264 µM (active) |
| O=S(=O)(CC1CS1)c1ccc(Oc2ccccc2)cc1 (stereo not given) | – | 23.5 µM (active) |
| Cc1c(C(=O)c2cccc3ccccc23)c2cccc3c2n1[C@H](CN1CCOCC1)CO3 | 105% | – |
| C1=C2CCCN[C@H]2[C@@H]2C[C@H]1[C@@H]1CCCCN1C2 | 123% | – |
| CC[C@@]1(O)C(=O)OCc2c1cc1n(c2=O)Cc2cc3ccccc3nc2-1 | – | 0.372 µM (active) |
| CC(C)(C)[C@]1(O)C[C@@H]2OC(=O)C[C@@]23C(=O)O[C@@H]2OC(=O)[C@H](O)C213 (stereo not given in full) | 127% | – |
| COc1ccc(N(C(=O)Oc2c(C)cccc2C)c2ccnc(Nc3ccc(N4CCN(C)CC4)cc3)n2)c(OC)c1 | – | 16.6 µM (active) |
| CCOP(=O)(OCC)C(C)NC(=O)N(CCCl)N=O (stereo not given) | 136% | – |
| CC=C(C)C(=O)O[C@H]1C(C)=C2[C@@H]3OC(=O)[C@@](C)(O)[C@@]3(O)[C@@H](OC(=O)CCC)C[C@](C)(OC(C)=O)[C@@H]2[C@@H]1OC(=O)CCCCCCC | – | 11.8 µM (active) |
| COCC1(CO)C(=O)C2CCN1CC2 (stereo not given) | – | 20.9 µM (active) |
| C=CCON=C(C[C@H]1O[C@@H]2O[C@]3(C)CC[C@@H]4[C@H](C)CC[C@@H]([C@H]1C)[C@@]24OO3)[C@H]1O[C@@H]2O[C@]3(C)CC[C@H]4[C@H](C)CC[C@@H]([C@@H]1C)[C@@]24OO3 | – | 0.526 µM (active) |
| CCCCCC[C@H]1C(=O)O[C@H](C)[C@H](NC(=O)c2cccc(NC=O)c2O)C(=O)O[C@@H](C)[C@@H]1OC(=O)CC(C)C | – | 0.0526 µM (active) |
| CC(=Cc1csc(C)n1)[C@@H]1C[C@H]2O[C@@H]2CCC[C@H](C)[C@@H](O)[C@@H](C)C(=O)C(C)(C)[C@@H](O)CC(=O)O1 | 87.4% | – |
| C[C@@H]1CC[C@H]2[C@@H](C)C(=O)O[C@@H]3O[C@@]4(C)CC[C@H]1[C@]32OO4 | – | 6.62 µM (active) |
| COc1ccc2c(c[n+](C)c3c4cc5c(cc4ccc23)OCO5)c1OC | – | 7.43 µM (active) |
| CCc1c(C(=O)C(N)=O)c2c(OCC(=O)O)cccc2n1Cc1ccccc1 | 124% | – |

Reference: PubChem BioAssay (NCATS)
